The campaign covered roughly 360,000 compounds. About 7,300 (2%) were called active. This is one part of a sample in which actives are shown more often than they occur. A number with no mark means an inactive call. No stated cut-off is given here; in the data, active means inhibition above about 50%; inactive means the rest.
Experiment: blockers of TWEAK-induced Fn14 reporter activity – luciferase reporter cells, uHTS, primary screen (AID 1159606)
Settings: TWEAK-stimulated Fn14 reporter cells, luciferase luminescence, 8 h; at 10 µM; stronger effect = higher value
With `COc1ccc2[nH]c3c(c2c1)CCN[C@H]3C` the inhibition was 75.7% (active). `CCOP(=O)(OCC)C(O)c1ccc(OC)cc1OC` (stereo not given) gave an inhibition of 3.38%. `CCC/C(=N\O)c1c[nH]c2ccccc12` showed an inhibition of -11.5%. In the case of `CCOc1ccc(C2SCC(=O)Nc3c2c(C)nn3C2CCOC(C)(C)C2)cc1` (stereo not given), the inhibition is reported as 7.72%. In the case of `COC(=O)CN(CCCl)P1(=O)OCCCN1CCCl` (stereo not given), the inhibition is reported as -6.99%. For `CCCCCCCCCCCCn1ccc(=N)cc1`, the inhibition was 74% (active). For `COC(=O)C1=C(c2ccc(F)cc2F)C[C@@H]2CC[C@H]1N2C(=O)NC1CC1`, the inhibition was 10.7%. With `O=c1[nH]c(=O)n(-c2ccc(F)cc2)c(O)c1C=NCCN1CCCCC1` the inhibition was 6.59%. Work on `CC(C)c1ccc(O)c(CN2CCN(c3ccccc3)CC2)c1` yielded an inhibition of 4.05%. Compound `Cc1cccc(NC(=O)N2CC3CC(C2)c2cccc(=O)n2C3)c1` (stereo not given) has an inhibition of 3.66%. `COc1ccccc1N1CCN(C(CNC(=O)Oc2ccccc2)c2cccnc2)CC1` (stereo not given) showed an inhibition of 3.6%. Work on `CCN1CCN(c2nc3c(c(=O)[nH]2)CCC3)CC1` yielded an inhibition of 14.3%. Compound `O=C(NC1CCCCC1)N1Cc2cc(N3CCCCC3)ccc2-n2nncc2C1` has an inhibition of -46.7%. With `N#CC1=C(N)Oc2c(c(=O)oc3ccccc23)C1c1ccccc1OC(=O)c1cccs1` (stereo not given) the inhibition was 51.3% (active). In the case of `O=Cc1cn(Cc2ccc(F)cc2Cl)c2ccccc12`, the inhibition is reported as 56.5% (active). With `Cc1cc2ccccn2c1C(C[N+](=O)[O-])c1c(F)cccc1Cl` (stereo not given) the inhibition was 102% (active). For `Cc1ncoc1C(=O)NCC1=C(c2cccc3ccccc23)C[C@@H]2CC[C@H]1N2Cc1ccco1`, the inhibition was -0.7%. Compound `O=C1NC(=O)C(CCOc2ccccc2)(CCc2ccccc2)C(=O)N1` has an inhibition of -21.8%. For `Cc1cccc(-n2c(C)nc3cc(C(=O)N4CCC5(CC4)OCCO5)ccc32)c1`, the inhibition was -8.93%. In the case of `CCOC(=O)[C@]12Cc3ccccc3[C@H]1N(C1CCCCC1)C(=O)c1cc(OC)ccc12`, the inhibition is reported as 42.5%. With `CCOC(=O)[C@]12Cc3cc(OC)ccc3[C@H]1N(C(C)C)C(=O)c1ccccc12` the inhibition was 25.1%. In the case of `CN(C)C(=O)Oc1cc(=O)n2c3c(cccc13)CCC2`, the inhibition is reported as 30.3%. `CSc1nc2ccc(C)cc2c(=O)n1-c1cccnc1` showed an inhibition of 0.75%. In the case of `CCOC(=O)C1=C(C)OC(N)=C(C(=O)OC)C12C(=O)Nc1ccc(Br)cc12` (stereo not given), the inhibition is reported as -9.87%. Work on `Cc1cc(C(=O)OCC(=O)Nc2c(F)cccc2F)c(C)n1C1CC1` yielded an inhibition of 4.53%. For `COc1ccc2c(c1)NP(=S)(c1ccccc1)N2` (stereo not given), the inhibition was -0.5%. Compound `C[C@]12CC[C@H](O)CC1=C([N+](=O)[O-])CC1C2CC[C@@]2(C)C1CC[C@@H]2O` (stereo not given in full) has an inhibition of 1.49%. Compound `c1cc2c(cc1[C@H]1OC[C@H]3[C@@H]1CO[C@@H]3c1ccc3c(c1)OCO3)OCO2` has an inhibition of -20.1%. For `CC(=NCc1ccc2c(c1)OCO2)c1c(O)[nH]c(=O)[nH]c1=O`, the inhibition was -1.24%. `CC1C(=O)OC2CCN3CC=C(COC(=O)C(C)(O)C1(C)O)C23` (stereo not given) gave an inhibition of -18.7%. With `C[C@]12CC[C@H](O)C[C@H]1CC[C@@H]1C2CC[C@]2(C)[C@@H](C3=CC(=O)OC3)[C@@H](O)C[C@]12O` (stereo not given in full) the inhibition was 56.4% (active). With `COCc1cc(OC(=O)N(C)C)nc(-c2ccc(C)c(Cl)c2)n1` the inhibition was 6.49%. `CCC(=O)OC(Cc1ccccc1)(c1ccccc1)C(C)CN(C)C` (stereo not given) showed an inhibition of 3.52%. Compound `COc1ccccc1C1=NCc2nnc(CSC)n2-c2ccc(Cl)cc21` has an inhibition of 12.6%. For `Cc1ccc(P(=S)(c2ccc(C)o2)N2CCOCC2)o1`, the inhibition was 73.2% (active). Work on `O=C(NCC1=C(c2ccc3ccccc3c2)C[C@@H]2CC[C@H]1N2Cc1ccco1)c1cccs1` yielded an inhibition of -11.2%. `COc1ccccc1OC(=O)c1ccc(C)c(S(=O)(=O)N2CCOCC2)c1` gave an inhibition of 5.54%. With `O=c1[nH]c2ccccc2n1C1CCN(C(c2ccnc3ccccc23)c2nnnn2Cc2ccccc2)CC1` (stereo not given) the inhibition was 27.5%. With `Fc1cccc(F)c1CN1CCN(Cc2c(F)cccc2F)CC1` the inhibition was 92.7% (active). For `CN(C)c1ccc(/C=C2\CC3C4CC=C5CC(O)CCC5(C)C4CCC3(C)C2=O)cc1` (stereo not given), the inhibition was -57.2%. `CCNc1nc2[nH]c(=O)c3c(c2s1)OC(N)=C(C#N)C3c1cccs1` (stereo not given) gave an inhibition of 19.6%. Compound `CCN1CC2C3CCC(C)(O3)C2C1` (stereo not given) has an inhibition of 2.33%. Work on `COc1cccc(-c2nc3ccc(N4CCN(C)CC4)cc3[nH]2)c1` yielded an inhibition of -27.5%. Compound `Cc1ccc(N(C)C(=O)Oc2cccc3ccc(C)nc23)cc1` has an inhibition of -2.35%. `CC[N+]1(C)CCCC(OC(=O)C(O)(c2ccccc2)c2ccccc2)C1` (stereo not given) showed an inhibition of -7.55%. Work on `C/C(=N/O)c1ccc2ccc3ccccc3c2c1` yielded an inhibition of 2.22%. Work on `COc1ccc(C2C=C(C)Oc3c2c(=O)oc2ccccc32)cc1OC` (stereo not given) yielded an inhibition of 1.69%. For `CN1CCN(Cc2ccccc2C(F)(F)F)CC1`, the inhibition was 0.88%. In the case of `CCC(C)(O)C(=O)OC1C(=O)OC2CC3C(C)=CC(=O)C(O)C3(C)C3C4(O)OCC23C1C(C)C4O` (stereo not given), the inhibition is reported as 99.5% (active). Work on `Cc1cc(N2C(=O)C3CCCN3C2c2ccc(Cl)c(Cl)c2)no1` (stereo not given) yielded an inhibition of -3.31%. In the case of `CC(=CCOc1ccc2ccc(=O)oc2c1)C1=CC(=O)C(C)(C)O1`, the inhibition is reported as 70.4% (active). `CCCn1c(C(=O)c2ccccc2OC)nc2ccccc21` showed an inhibition of -3.91%. Compound `CNC(=O)O/N=C(\N)Cc1csc2ccccc12` has an inhibition of 16.5%. Work on `CCN(N=Nc1nonc1OC)c1nonc1OC` yielded an inhibition of -11.1%. For `C[C@]12CCC3C(CC[C@H]4[C@H](O)[C@H](O)CC[C@]34C)C1CC[C@@H]2O` (stereo not given in full), the inhibition was -13.2%. `CCN(CC)C(=O)Oc1ccc(NC(=O)N2CCOCC2)cc1` gave an inhibition of 12.2%. Compound `COC(=O)C1=C(c2ccc(OCc3ccccc3)cc2)C[C@@H]2CC[C@H]1N2C(=O)NCc1cccc(F)c1` has an inhibition of 37.4%. For `C[C@]12CCC3C(CC[C@H]4[C@H](O)[C@H](O)CC[C@]34C)C1CCC2=O` (stereo not given in full), the inhibition was 96.5% (active). `COC1=CC=C2[C@H]3Cc4ccc(OC)c5c4[C@@]2(CCN3C)C1O5` (stereo not given in full) gave an inhibition of -16%. With `CN(C)C(=O)NC(O)C(Cl)(Cl)Cl` (stereo not given) the inhibition was 5.54%. Work on `OC1/C(=C/c2ccc(C(F)(F)F)cc2)N2CCC1CC2` (stereo not given) yielded an inhibition of -3%. In the case of `COC1C(O)C(C)OC(OC2CCC3(C=O)C(CCC4C3CCC3(C)C(C5=CC(=O)OC5)CCC43O)C2)C1O` (stereo not given), the inhibition is reported as 80.6% (active). Compound `Nc1ccc(Cc2ccc(N)c(Cl)c2)cc1Cl` has an inhibition of 7.24%. Work on `O=C1NC(=O)C(C/C=C/c2ccccc2)C(=O)N1` yielded an inhibition of 0.48%. `Cc1ccc2c(c1)=C/C(=C\c1c(O)[nH]c(=O)[nH]c1=O)C(=O)N=2` gave an inhibition of -3.63%. In the case of `O=C1NC(=O)N(CCc2ccc(F)cc2)C(=O)/C1=C/C=C/c1ccccc1`, the inhibition is reported as 79.4% (active). Compound `C[C@H]1CN([C@@H](C)CO)C(=O)CCCn2nncc2CO[C@H]1CN(C)C(=O)Oc1cccc2ccccc12` has an inhibition of 9.18%. `NC(=O)Nc1cccc(C(F)(F)F)c1` gave an inhibition of -2.53%. `CC12CCC(O)CC1CCC1C2CCC2(C)C(C(=O)CC(O)C(F)(F)F)CCC12` (stereo not given) showed an inhibition of -91.4%. `CC(=O)c1ccc(OC(NC(=O)Cc2ccccc2)C(Cl)(Cl)Cl)cc1` (stereo not given) gave an inhibition of -4.23%. `COC(=O)C1=C(c2ccc3ccccc3c2)C[C@@H]2CC[C@H]1N2C(=O)NCCO` showed an inhibition of 6.86%. Compound `CN1CCN(/N=C/c2c[nH]c3ccccc23)CC1` has an inhibition of 4.46%. In the case of `CC(=O)OC1C2(CC3N4C(=O)C5(CO)SSC4(CC31O)C(=O)N5C)OC(C)C(C)(C)C2=O` (stereo not given), the inhibition is reported as 107% (active). In the case of `CN(C)CC1Oc2ccccc2OC1(O)c1ccccc1` (stereo not given), the inhibition is reported as 79.6% (active). In the case of `Cc1cccc(-n2c(O)c(C=NC34CN5CN(CN(C5)C3)C4)c(=O)[nH]c2=O)c1`, the inhibition is reported as -1.26%.
